# TRPV1 potentiator = HTS Assay for Compounds that Act as Potentiators of the Vanilloid Receptor 1; potentiation, % at 8.33 µM; Transient receptor potential cation channel subfamily V member 1 (Homo sapiens), Q8NER1; hit rate 0.02% among 320,000; TRPV1-expressing cells, Fluo-8 calcium influx, capsaicin EC20 potentiation; AID 540277, 2011; in the data active means potentiation above about 80%; inconclusive means between about 30% and that limit; further: 0% is about no effect
#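 Fluo-8 calcium influx in TRPV1-expressing cells, kinetic read (ex 480/em 520 nm). Compound added and read 3 min for agonist activity, followed by capsaicin at EC20 final and 2 min further read for enhancement.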
# RGS4 inh = Inhibitors of Regulator of G Protein Signaling (RGS) 4: qHTS; Transcreener GDP fluorescence polarization, RGS4-accelerated GTP hydrolysis; Potency, µM (series often up to 114 µM), for the others: at the highest dose activity change, negative = inhibition, actives largely listed as inhibitors; hit rate 0.039% among 390,000; further: potency means the concentration at half of the fitted maximal effect; on the % scale 0 is the no-effect control and ±100 the full control effect; nearly all actives have a fitted effect of over 75% in size
#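 MLSMR compounds (23 nl, pin-transferred) preincubated 10 min at room temperature with a 500nM (2x) first reagent, then RGS4 at 900nM (2x) plus Transcreener GDP mix added; fluorescence polarization (620/688 nm) read before and after 90 min at 30 °C.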
# TRPV1 agonist = HTS Assay for Compounds that Act as Agonists of the Vanilloid Receptor 1 | Transient receptor potential cation channel subfamily V member 1 (Homo sapiens), Q8NER1 | TRPV1-expressing cells, Fluo-8 calcium influx, agonist mode | activation, % at 8.33 µM | hit rate 0.19% among 320,000; in the data active means activation above about 80%; inconclusive means between about 30% and that limit; further: 0% is about no effect
#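 Fluo-8 calcium influx in TRPV1-expressing cells, kinetic read (ex 480/em 520 nm). Compound added and read 3 min for agonist activity, followed by capsaicin at EC20 final and 2 min further read for enhancement.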
# A-T KAP1 phos = qHTS Assay for Identifying a Potential Treatment of Ataxia-Telangiectasia. Potency, µM (series often up to 57.5 µM), inactives show at the top dose activation, usual class: activators. AID 485349, 2010. F2112 A-T fibroblasts, KAP-1 phosphorylation AlphaLISA; neocarzinostatin DNA damage 30 min before lysis. hit rate 0.19% among 320,000; further: potency means the concentration at half of the fitted maximal effect; % of control where 0% means no effect; nearly all actives have a fitted effect of over 45% in size
#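 ATM-like activity read as KAP-1 phosphorylation via AlphaLISA donor/acceptor antibody pairs after lysis and 6 hr at 25C. Cells were ATM-null patient fibroblasts (F2112, hTERT), dosed 60 min, then exposed to the DSB inducer NCS for 30 min.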
# TRPML1 inh = qHTS for Inhibitors of the Human Mucolipin Transient Receptor Potential 1 (TRPML1); activity change, negative = inhibition, % (test concentration not listed); hit rate 0.02% among 390,000; TRPML1-inducible cells, Ca2+ dye fluorescence, FDSS; hits give low values; inhibition of EC80 agonist-evoked calcium signal; AID 624415, 2012; Mucolipin-1 (Homo sapiens), Q9GZU1; in the data active means activity change below about -50%; inconclusive means between about -30% and that limit;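 further: stimulus is agonist 54-4 at its EC80 concentration; on the % scale 0 is the no-effect control and ±100 the full control effect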
# Target sequence (Q9GZU1 whole entry, looked up): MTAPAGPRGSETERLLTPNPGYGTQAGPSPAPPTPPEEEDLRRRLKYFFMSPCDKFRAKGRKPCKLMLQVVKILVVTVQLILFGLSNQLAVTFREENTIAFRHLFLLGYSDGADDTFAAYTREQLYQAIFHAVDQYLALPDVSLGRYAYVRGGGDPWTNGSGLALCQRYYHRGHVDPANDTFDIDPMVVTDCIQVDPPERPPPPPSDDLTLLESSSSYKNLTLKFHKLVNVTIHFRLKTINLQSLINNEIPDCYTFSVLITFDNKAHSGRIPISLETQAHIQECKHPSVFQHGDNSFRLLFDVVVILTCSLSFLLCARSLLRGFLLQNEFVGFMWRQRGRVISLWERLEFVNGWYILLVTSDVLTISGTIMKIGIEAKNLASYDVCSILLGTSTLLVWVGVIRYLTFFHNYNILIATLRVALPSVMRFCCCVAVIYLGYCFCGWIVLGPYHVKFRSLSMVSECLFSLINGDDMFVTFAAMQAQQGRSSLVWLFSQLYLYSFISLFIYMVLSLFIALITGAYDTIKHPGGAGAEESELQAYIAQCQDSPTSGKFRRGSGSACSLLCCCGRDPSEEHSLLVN
#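 TRPML1-DL cells, Tet-induced overnight (~16 h, 37 °C) at 1,500 cells/well, were loaded with Ca8 no-wash dye plus quencher for 45-90 min at room temperature. Compounds were pinned during FDSS kinetic reading; agonist 54-4 at EC80 (4 uM final) then added.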
# TRPML1 agonist = qHTS for Agonists of the Human Mucolipin Transient Receptor Potential 1 (TRPML1). Mucolipin-1 (Homo sapiens), Q9GZU1. TRPML1-expressing cells, Ca2+ dye fluorescence, FDSS. activation, % (concentration not given with the values). hit rate 0.12% among 410,000; in the data active means activation above about 50%; inconclusive means mostly about 30% to 49%; further: 0% is about no effect
#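 Kinetic FDSS Ca2+ read in Tet-induced TRPML1-DL cells (ABD Ca8 dye plus quencher, 45-90 min RT loading): baseline, then compound, then 110 s agonist window; EC80 agonist 54-4 at 4uM final added afterwards for a 110 s antagonist window.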
# * marks the source's active call; other numbers are inactive results; ? = inconclusive; . = no result given; [ ] = another dose, or the depositor's remark. A selection: hits, their analogues and other compounds. The true share with any hit is near 0.5%. Unless noted, the call rests on the fitted dose curve; in most records, active means well fitted curve in the direction sought with a large enough effect; inconclusive means small, poorly fitted or top-dose-only effect, or another doubt; inactive means no such curve, though single readings can be large; an effect the other way counts as inactive or inconclusive.
SMILES,TRPV1 potentiator,RGS4 inh,TRPV1 agonist,A-T KAP1 phos,TRPML1 inh,TRPML1 agonist
CN=c1nc(-c2ccccc2)n(-c2ccccc2)s1,-26,3.8µM*,1,-2%,0,-1
Nc1c(C(=O)Nc2nccs2)sc2nc(-c3cccs3)cc(C(F)(F)F)c12,-5,-32%,-1,17%,-2,23
CCCN(CCC)c1ccc(/C=C/c2ccc3cc(OCC)ccc3n2)cc1,16,9%,11,28µM*,1,22
Nc1ccc2c(c1)Cc1cc([N+](=O)[O-])ccc1-2,10,7%,17,3%,-22,?
CC(=O)c1cccc(NC(=O)c2ccc3c(c2)CCCC3)c1,-1,-16%,87*,1%,-12,0
COc1ccc(C(=O)Nc2ccc3ccccc3c2)cc1,-8,-13%,96*,-21%,37,1
CCN(CC)CCNc1nc(-n2nc(C)cc2C)nc2sc3c(c12)CC(C)(C)OC3,11,-24%,9,35µM*,-3,0
Cc1ccc(Nc2nnc(SCC(=O)Nc3cc(C(=O)O)ccc3C)s2)c(C)c1,22,-24%,1,-3%,-5,-1
O=C(CSc1n[nH]c(-c2ccncc2)n1)Nc1ccc(Br)cc1,-7,-30%,-6,20µM*,-15,1
CCOC(=O)/C(=C/C=C1\Sc2cc(OCC)c(OCC)cc2N1CC)C(C)=O,-7,-7%,?,-5%,-23,77*
CC1CCN(S(=O)(=O)c2ccc(N=NC3=C(O)CC(C)(C)CC3=O)cc2)CC1,?,4%,-10,2%,-17,0
Cc1nc(Nc2cccc(Cl)c2)c2oc3ccccc3c2n1,14,5%,86*,-8%,5,1
CC(C)[C@@H](C(=O)NCC1CCCO1)N1C(=O)N2CCc3c([nH]c4ccccc34)[C@@]2(C)C1=O (stereo partly specified),-13,11%,-3,-8%,.,.
O=C(NNC(=O)c1cccc(Br)c1)Nc1ccc(Cl)cc1,7,?,1,28µM*,-3,1
O=C(CN1C(=O)COc2ccccc21)N1CCc2ccccc21,2,-4%,-1,10%,-10,1
C=CCn1c(SCC(=O)Nc2ccc(N3CCOCC3)cc2)nnc1-c1ccncc1,-2,2%,-1,-6%,22,1
O=C(CCc1ccccn1)N1CCCC(Nc2ccc(F)cc2)C1 (stereo unspecified),?,-15%,-5,6%,1,0
CC(=O)c1ccc(C(=O)Nc2ccc3c(c2)C(=O)NC3=O)cc1,?,?,9,-1%,-10,-1
CCCOc1ccc(C(=O)CCC(=O)OCC(=O)Nc2ccc(OCC)cc2)cc1,-13,.,13,14µM*,.,.
COC(=O)c1ccc(Cn2nnc3c(=O)[nH]c(C4CCCN(S(=O)(=O)c5ccc(C)cc5)C4)nc32)cc1 (stereo unspecified),-1,6%,0,4%,8,0
Cc1ccc2nc3c(cc(C(=O)NC4CCS(=O)(=O)C4)n3Cc3ccccc3)c(=O)n2c1 (stereo unspecified),2,30%,3,32µM*,1,-1
O=c1[nH]c2ccc(S(=O)(=O)N3CCCCC3)cc2s1,-15,-11%,-5,-13%,6,0
CC(C)(C)c1ccc(OCC(=O)Nc2ccncc2)c(Br)c1,-3,28%,97*,4%,.,.
OC(COc1ccc(F)cc1Cl)CN1CCC(Cc2ccccc2)CC1 (stereo unspecified),-15,12%,-6,3.5µM*,-2,1
O=C(COC(=O)c1ccccc1Cl)NC1CCCCCC1,.,-5%,.,27%,1,0
SMILES,TRPV1 potentiator,RGS4 inh,TRPV1 agonist,A-T KAP1 phos,TRPML1 inh,TRPML1 agonist
COc1cc(CNC(=O)CCCC/C=C/C(C)C)ccc1O,-2,-19%,103*,15%,-21,1
CCc1nc(C)cc2c1sc1ccccc12,-7,13%,3,20µM*,5,0
COC1=C(N)C(=O)c2nc(-c3nc(C(=O)O)c(C)c(-c4ccc(OC)c(OC)c4O)c3N)ccc2C1=O,-9,-43%,2,0.71µM*,0,0
CC(=O)Nc1ccc(Nc2c3c4c(cccc4n(C)c2=O)C(=O)c2ccccc2-3)cc1,-18,8%,6,0%,1,2
COc1ccc(Nc2ncnc3c2oc2ccccc23)cc1,-15,-6%,93*,-2%,10,0
CN(Cc1ccccc1)C(=O)c1cccc(N2C(=O)C3CC=CCC3C2=O)c1 (stereo unspecified),18,-15%,-4,3.2µM*,-10,-1
COc1ccc2cc(S(=O)(=O)c3ccccc3)c(=O)oc2c1,-9,27%,7,-5%,1,0
CCN1CCCC1Cn1cnc2c([nH]c3ccc(OC)cc32)c1=O (stereo unspecified),8,-1%,-1,-8%,15,1
CCOC(=O)c1cn(Cc2ccccc2)c(C(=O)OC(C)(C)C)c1O,.,-48%,.,.,-5,60*
Cc1cccc(NC(=O)CCn2nc(C)c3c(C)n(-c4ccccc4)nc3c2=O)c1C,.,7%,.,.,5,-1
COc1ccc(/C=N/n2cnc3c(sc(=S)n3-c3ccccc3)c2=O)cc1,4,-20%[56.9 µM],0,11%,5,0
COc1ccc(/C=C/C(=O)NCC2COc3ccccc3O2)c(OC)c1 (stereo unspecified),7,-30%,5,-3%,5,1
O=C(c1ccc2snnc2c1)N1CCN(c2ccccc2)CC1,-16,12%,28,0%,-5,5
CCOC(=O)N1CCC(NC(=O)c2oc3c(C)c(C)ccc3c2C)CC1,.,-26%,.,.,7,4
Cc1cc(N)c2ccccc2[n+]1CCCCCCCCCC[n+]1c(C)cc(N)c2ccccc21,.,24µM*,.,.,.,.
O=C(NC(=S)NNC(=O)c1cccs1)c1ccccc1,1,?,-2,11%,-10,0
Cc1cccc(C(C)n2nnc3ccccc32)c1O (stereo unspecified),86*,-16%,12,25%,-6,0
Cc1cc(N2CCN(c3ccc(F)cc3)CC2)nc2cc(O)ccc12,-4,-8%,-1,3%,11,1
